From the supplement of paper PMC11732987, “Enantioselective OTUD7B fragment discovery through chemoproteomics screening and high-throughput optimisation” (Communications Chemistry, 2025)

Assays:
Assay in all cases: log2 ratio of Biotin-Ahx-Ub-VS probe labelling (fragment/DMSO); higher = less target engagement (more negative = stronger competition), active = hit call of the paper (q ≤ 0.05, log2 ratio ≤ -1)
Settings in all cases: compound concentration: 200 uM; treatment time: 3 h
[1] = target: T1, ALG13 (UniProt Q9NP73)
T1 sequence (whole entry): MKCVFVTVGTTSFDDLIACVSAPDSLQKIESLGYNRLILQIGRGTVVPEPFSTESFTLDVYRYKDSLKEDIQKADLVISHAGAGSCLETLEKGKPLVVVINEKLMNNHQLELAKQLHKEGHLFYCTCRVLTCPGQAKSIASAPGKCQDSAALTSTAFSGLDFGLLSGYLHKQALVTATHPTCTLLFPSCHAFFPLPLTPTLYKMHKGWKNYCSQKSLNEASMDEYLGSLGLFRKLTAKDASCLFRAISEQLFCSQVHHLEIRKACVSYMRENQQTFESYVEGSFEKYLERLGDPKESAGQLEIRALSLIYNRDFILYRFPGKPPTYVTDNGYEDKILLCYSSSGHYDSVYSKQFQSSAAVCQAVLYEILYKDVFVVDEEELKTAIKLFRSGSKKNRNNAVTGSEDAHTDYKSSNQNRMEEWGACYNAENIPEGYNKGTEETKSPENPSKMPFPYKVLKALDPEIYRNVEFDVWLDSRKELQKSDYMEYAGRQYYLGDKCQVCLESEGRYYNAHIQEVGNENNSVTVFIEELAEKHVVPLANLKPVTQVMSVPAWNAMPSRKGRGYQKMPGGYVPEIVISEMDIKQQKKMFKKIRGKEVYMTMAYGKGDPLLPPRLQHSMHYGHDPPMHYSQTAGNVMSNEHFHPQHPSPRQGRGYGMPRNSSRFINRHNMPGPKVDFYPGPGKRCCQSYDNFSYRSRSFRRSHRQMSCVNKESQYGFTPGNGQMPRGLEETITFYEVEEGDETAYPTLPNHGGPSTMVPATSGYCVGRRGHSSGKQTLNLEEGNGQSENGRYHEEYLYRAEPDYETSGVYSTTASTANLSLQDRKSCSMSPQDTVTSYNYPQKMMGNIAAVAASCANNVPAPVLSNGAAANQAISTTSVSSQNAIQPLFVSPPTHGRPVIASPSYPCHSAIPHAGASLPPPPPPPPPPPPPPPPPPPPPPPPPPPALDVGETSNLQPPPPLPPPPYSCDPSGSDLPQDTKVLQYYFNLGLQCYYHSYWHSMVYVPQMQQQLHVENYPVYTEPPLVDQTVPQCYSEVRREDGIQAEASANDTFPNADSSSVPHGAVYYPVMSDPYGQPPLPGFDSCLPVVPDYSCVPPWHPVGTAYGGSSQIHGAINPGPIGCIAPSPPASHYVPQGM
Summary of the method: (§1)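 HEK293T lysate, 495 µg per sample in Tris/CHAPS/IGEPAL buffer with protease inhibitors, was treated in triplicate with fragment at 200 µM or vehicle for 3 h and then with Biotin-Ahx-Ub-VS at 0.5 µM final for 1 h. Labelled DUBs were NeutrAvidin-enriched, digested with LysC and trypsin, and run by diaPASEF LC-MS/MS. Spectronaut label-free quantities were global-median-normalised, and values are average log2 fragment/vehicle ratios by unpaired t-test on proteins with ≥2 unique peptides.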

[2] = target: ATXN3 (UniProt P54252)
Sequence of ATXN3 (P54252 whole entry): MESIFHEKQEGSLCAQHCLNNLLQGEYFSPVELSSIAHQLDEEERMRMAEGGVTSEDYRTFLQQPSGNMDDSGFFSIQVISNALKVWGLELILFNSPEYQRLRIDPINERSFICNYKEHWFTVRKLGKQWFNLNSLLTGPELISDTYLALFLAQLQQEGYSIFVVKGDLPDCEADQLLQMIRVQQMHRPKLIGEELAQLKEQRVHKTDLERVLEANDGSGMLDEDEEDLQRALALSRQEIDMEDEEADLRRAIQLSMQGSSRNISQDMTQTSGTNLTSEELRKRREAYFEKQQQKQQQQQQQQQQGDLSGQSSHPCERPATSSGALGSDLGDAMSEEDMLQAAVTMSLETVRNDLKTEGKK
Summary of the method: as §1

[3] = target: T2, BAP1 (UniProt Q92560)
T2 sequence (whole entry): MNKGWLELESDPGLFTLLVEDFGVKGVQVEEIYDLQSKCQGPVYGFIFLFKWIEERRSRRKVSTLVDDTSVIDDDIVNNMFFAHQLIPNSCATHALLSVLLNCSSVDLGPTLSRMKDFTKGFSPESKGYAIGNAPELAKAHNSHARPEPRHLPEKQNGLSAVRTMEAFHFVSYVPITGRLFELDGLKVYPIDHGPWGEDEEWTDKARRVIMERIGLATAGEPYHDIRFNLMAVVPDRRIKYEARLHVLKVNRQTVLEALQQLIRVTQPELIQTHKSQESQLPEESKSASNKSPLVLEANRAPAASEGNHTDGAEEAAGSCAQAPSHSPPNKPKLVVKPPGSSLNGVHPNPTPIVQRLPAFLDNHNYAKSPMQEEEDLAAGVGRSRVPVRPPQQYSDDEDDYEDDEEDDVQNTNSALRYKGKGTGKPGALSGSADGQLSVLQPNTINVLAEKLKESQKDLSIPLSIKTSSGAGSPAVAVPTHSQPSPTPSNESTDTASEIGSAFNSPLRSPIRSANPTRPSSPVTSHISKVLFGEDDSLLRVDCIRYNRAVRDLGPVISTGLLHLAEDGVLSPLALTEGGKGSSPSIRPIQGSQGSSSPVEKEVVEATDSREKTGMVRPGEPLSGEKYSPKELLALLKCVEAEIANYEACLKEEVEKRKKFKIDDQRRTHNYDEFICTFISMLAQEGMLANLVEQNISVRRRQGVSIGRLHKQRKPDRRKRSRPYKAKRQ
Summary of the method: as §1

[4] = target: EIF3F (UniProt O00303)
Sequence of EIF3F (O00303 whole entry): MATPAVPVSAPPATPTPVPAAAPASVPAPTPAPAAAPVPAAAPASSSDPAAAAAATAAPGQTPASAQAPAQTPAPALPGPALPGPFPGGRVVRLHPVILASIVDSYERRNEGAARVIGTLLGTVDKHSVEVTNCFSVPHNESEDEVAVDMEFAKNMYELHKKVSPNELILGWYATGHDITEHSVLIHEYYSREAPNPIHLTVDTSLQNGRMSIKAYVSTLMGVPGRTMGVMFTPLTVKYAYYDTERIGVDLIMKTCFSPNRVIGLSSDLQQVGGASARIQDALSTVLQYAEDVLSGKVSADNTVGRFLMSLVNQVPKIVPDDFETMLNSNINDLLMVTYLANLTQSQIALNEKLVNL
Summary of the method: as §1

[5] = target: EIF3H (UniProt O15372)
Sequence of EIF3H (O15372 whole entry): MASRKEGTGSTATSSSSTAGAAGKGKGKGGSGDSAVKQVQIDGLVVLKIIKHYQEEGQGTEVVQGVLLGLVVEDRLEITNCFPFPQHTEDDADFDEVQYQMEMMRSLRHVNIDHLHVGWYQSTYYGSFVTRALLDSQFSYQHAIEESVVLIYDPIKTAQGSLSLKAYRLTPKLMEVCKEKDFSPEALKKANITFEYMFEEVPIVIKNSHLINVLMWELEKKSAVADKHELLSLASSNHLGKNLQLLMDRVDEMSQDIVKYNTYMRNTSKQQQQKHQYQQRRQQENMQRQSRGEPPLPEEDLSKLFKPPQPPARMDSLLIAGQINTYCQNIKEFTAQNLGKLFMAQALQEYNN
Summary of the method: as §1

[6] = target: T3, FAM105A (UniProt Q9NUU6)
T3 sequence (whole entry): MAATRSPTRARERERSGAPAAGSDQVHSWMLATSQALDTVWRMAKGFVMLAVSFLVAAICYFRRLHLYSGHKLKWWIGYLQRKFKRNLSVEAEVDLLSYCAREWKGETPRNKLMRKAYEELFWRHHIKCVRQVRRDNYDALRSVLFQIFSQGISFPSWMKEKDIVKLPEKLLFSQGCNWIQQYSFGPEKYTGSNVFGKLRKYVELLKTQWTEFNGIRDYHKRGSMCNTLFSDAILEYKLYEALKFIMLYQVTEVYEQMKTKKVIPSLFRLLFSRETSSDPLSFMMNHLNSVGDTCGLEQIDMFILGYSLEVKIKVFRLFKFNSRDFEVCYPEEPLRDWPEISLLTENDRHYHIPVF
Summary of the method: as §1

[7] = target: OTUB1 (UniProt Q96FW1)
Sequence of OTUB1 (Q96FW1 whole entry): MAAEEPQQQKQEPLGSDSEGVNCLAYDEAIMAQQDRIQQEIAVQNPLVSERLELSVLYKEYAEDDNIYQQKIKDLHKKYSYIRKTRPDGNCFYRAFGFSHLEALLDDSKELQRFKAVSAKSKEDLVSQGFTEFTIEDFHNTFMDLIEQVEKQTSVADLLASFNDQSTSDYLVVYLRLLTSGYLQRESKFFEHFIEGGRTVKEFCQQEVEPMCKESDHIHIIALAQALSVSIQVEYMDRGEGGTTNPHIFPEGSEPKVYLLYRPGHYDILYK
Summary of the method: as §1

[8] = target: T4, OTUD4 (UniProt Q01804)
T4 sequence (whole entry): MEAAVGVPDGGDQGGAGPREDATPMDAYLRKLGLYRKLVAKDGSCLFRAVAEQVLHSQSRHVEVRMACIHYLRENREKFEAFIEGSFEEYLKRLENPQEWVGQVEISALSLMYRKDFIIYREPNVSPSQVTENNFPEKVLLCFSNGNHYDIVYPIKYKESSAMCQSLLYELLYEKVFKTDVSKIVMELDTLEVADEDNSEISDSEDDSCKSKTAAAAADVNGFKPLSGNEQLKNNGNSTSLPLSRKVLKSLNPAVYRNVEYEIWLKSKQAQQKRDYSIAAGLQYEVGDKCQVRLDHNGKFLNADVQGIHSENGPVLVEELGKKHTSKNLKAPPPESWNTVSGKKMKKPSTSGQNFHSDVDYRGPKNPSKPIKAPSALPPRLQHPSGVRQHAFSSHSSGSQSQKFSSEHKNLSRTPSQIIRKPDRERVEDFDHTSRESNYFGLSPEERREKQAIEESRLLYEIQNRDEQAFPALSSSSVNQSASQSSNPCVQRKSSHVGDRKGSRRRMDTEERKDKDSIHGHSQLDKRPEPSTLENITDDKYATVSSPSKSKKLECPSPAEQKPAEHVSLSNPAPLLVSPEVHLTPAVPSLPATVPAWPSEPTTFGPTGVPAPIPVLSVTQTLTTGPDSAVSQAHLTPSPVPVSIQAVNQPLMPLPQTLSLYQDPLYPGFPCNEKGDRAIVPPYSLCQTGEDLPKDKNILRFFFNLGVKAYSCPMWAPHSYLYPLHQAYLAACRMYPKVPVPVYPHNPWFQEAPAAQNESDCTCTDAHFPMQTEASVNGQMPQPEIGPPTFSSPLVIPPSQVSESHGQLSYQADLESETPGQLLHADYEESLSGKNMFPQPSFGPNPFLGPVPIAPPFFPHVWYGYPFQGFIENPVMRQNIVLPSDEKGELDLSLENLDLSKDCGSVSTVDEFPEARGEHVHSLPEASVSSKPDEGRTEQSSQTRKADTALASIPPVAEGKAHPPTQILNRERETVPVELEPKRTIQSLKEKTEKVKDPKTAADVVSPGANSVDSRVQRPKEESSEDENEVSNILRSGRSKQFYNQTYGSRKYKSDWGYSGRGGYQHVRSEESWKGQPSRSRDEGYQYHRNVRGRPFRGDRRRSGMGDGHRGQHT
Summary of the method: as §1

[9] = target: T5, OTUD5 (UniProt Q96G74)
T5 sequence (whole entry): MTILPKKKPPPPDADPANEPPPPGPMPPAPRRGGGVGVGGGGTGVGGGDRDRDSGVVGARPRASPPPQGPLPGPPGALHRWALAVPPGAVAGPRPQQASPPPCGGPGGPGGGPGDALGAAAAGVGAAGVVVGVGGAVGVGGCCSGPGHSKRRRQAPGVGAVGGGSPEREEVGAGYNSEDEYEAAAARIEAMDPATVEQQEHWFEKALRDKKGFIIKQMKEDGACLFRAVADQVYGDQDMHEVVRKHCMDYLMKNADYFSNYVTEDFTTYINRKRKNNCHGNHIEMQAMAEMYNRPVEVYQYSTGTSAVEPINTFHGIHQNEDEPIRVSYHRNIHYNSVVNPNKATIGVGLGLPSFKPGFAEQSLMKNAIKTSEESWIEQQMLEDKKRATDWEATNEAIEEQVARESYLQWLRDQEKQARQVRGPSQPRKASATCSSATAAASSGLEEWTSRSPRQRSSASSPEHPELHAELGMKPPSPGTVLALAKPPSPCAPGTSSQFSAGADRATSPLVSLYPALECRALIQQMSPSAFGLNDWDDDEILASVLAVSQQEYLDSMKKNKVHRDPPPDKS
Summary of the method: as §1

Measured: log2 ratio of Biotin-Ahx-Ub-VS probe labelling

Cl.O=C(CCl)N1CCn2cncc2C1
inactive: [1] 0.285 | [2] -0.224 | [3] -0.163 | [4] -0.0339 | [5] 0.0971 | [6] -0.433 | [7] -0.000993 | [8] 0.0549 | [9] -0.214
